Laboratory results reported in PubChem BioAssay AID1508600 (Functional Genomics Laboratory (NCATS/FGL), 2020).
In all, about 53,000 sequences went through this assay and about 3,700 (7%) were called active.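 The calls were made as follows: active = gene knockdowns whose robust z-score for IL-1 alpha signal is at least 2 or at most -2, so actives lie on both sides; inactive = the rest.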 This excerpt belongs to a sample that is enriched for actives.

Assay: Components of the Cytosolic LPS Sensing Pathway: Gene Identification via Genome-wide siRNA Screen;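 also: robust z of the log signal after scaling to non-targeting control siRNA wells of the plate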
Details: RAW264.7 macrophages, IL-1a HTRF, actives lie on both sides, screened at 100 nM (by protocol), cells primed 5 h with Pam3CSK4 first
How it was run: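 Cells (RAW264.7, 1×10^4 per well) were transfected with siRNA at 100 nM and cultured 48h at 37 degrees C. Pam3CSK4 was added for 5 hours; LipidA transfection followed for 24 hour. IL-1a was then measured by HTRF.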

Sequence	z-score
CCUACGACUUCUACUACAUTT against Chst8	1.69 (inactive)
GGCACUGUAGACAAACUCUTT against Stxbp1	-0.468 (inactive)
GCGGGACUUUAUCUCAUCCTT against Mfsd4b1	-0.815 (inactive)
GGUUUUUGUGGCUGAUCUUTT against Zfp711	-0.545 (inactive)
CCUGGUAACCUGCUAAAAGTT against Gm5124	1.24 (inactive)
GGAAAACAAGUGGAAAGGGTT against C130071C03Rik	1.54 (inactive)
CCAGCAGUAAACUGGAAAUTT against Arhgap25	-1.53 (inactive)
GGAAUGUUUGGUGCUAUGATT against Flvcr2	3.4 (active)
GCUAACUGCACUCCGAGAUTT against Asap1	-0.266 (inactive)
GGACUCAAUAAGAACCUCGTT against Papss1	-1.25 (inactive)
GGAGUCUCCCAAAUGAAGATT against Son	-2.84 (active)
GGACAUAAAAGUGUCUCGATT against Cldn13	0.16 (inactive)
GGGCAUAUUCAAACUUGUGTT against Elf2	-1.68 (inactive)
GGUGGUCCUGGAUCUUUAUTT against Spon2	-0.986 (inactive)
GCCAAGUAAAACCAAAUGUTT against Ldlrad4	-1.85 (inactive)
GGGUUUGUGGGAUACAAUCTT against Smarce1	2.97 (active)
CGAGCAAGCUUCUACAUACTT against AI182371	0.438 (inactive)
GGAUAGUUUUGUGUUUGAUTT against Gab2	0.932 (inactive)
CGUACAGUGAUGAUUUUGATT against Cep162	0.218 (inactive)
GCUAAGAUUGUCAUGAUGUTT against Bambi	-1.02 (inactive)
GCCACAACAAACCUACGACTT against Xpc	-1.32 (inactive)
GGCACCUCUGCUUUUAAAGTT against Mrm2	0.926 (inactive)
GGGUGCGGAAAUUCAUUAATT against Mpv17l2	0.803 (inactive)
GCUAAACUCGCUCAAUCUGTT against Cd14	0.537 (inactive)
GCCAAGGUGCAGAUAAGGUTT against Rhox7a	2.6 (active)
GGGAGAUGUCUUACACAUGTT against Fkbp2	1.12 (inactive)
CCCUUGCUUGCUAAGAUUUTT against Scyl3	-0.684 (inactive)
CCAAUCACCAGAGACUAACTT against Slain1	2.81 (active)
GGAUAUACAUGGUCUGUUUTT against Naip5	0.318 (inactive)
GGGCUGUGAUCAAACAUGGTT against Ano9	-1.38 (inactive)
